This is a sample that favours compounds with a hit; in the whole collection about 19% have one here.
IL1B secr inh: blocks inflammasome-driven IL-1 beta release; AID 743279; activity change, % at 57.5 µM; 360,000 tested, 4.7% active; THP-1 LPS/ATP IL-1B secretion, AlphaLISA, 16 h; hits give low values; in the data active means activity change below about -50%; inconclusive means mostly about -30% to -49%
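THP-1 cells pretreated 1 hr with compounds (up to 57.5 uM final), then stimulated with LPS (250 ng/mL final) plus ATP (1.25 mM final); secreted IL-1B measured by AlphaLISA after 16 hr, decreased signal indicating inhibition.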
DT40 TDP1 no CPT: qHTS for Inhibitors of human tyrosyl-DNA phosphodiesterase 1 (TDP1): qHTS in cells in absence of CPT; 420,000 tested, 15% active; DT40 Tdp1-/- hTDP1 cells, no CPT, ATP luminescence, 48 h; Potency, µM (series often up to 46.2 µM), without a hit: top-dose activity change, negative = growth inhibition, actives largely listed as inhibitors; further: potency means the concentration at half of the fitted maximal effect; nearly all actives have a fitted effect of over 55% in size
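Growth kinetics read by CellTiter-Glo luminescence after ≥48 hr at 37 °C. Cells: DT40 Tdp1-/- stably carrying human TDP1, 400 per well, compound exposure in the absence of CPT (DMSO vehicle).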
HT1080 IDH1KD tx: HT-1080 IDH1 knockdown cell toxicity (counter line) | HT-1080 IDH1 knockdown viability, ATP luminescence, 48 h | Potency, µM (titrated, usually from 46.1 µM), inactives show at the top dose activity, negative = toxicity, hits mostly cytotoxic | 360,000 tested, 2% active;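 further: potency means the concentration at half of the fitted maximal effect; 0% = DMSO wells and -100% = cell-free medium wells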
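CellTiter-Glo luminescence after 48 h compound exposure at 37 degrees C of IDH1-knockdown HT-1080 cells in 5% FBS RPMI. %Activity scaled between DMSO wells and cell-free media wells, with curves fitted and assigned curve classes.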
HT1080-NT tox: kills 2HG-producing HT-1080-NT fibrosarcoma cells. 360,000 tested, 1.6% active. HT-1080-NT fibrosarcoma viability, CellTiter-Glo ATP luminescence, 48 h. Potency, µM (titrated, usually from 46.1 µM), without a hit: at the highest dose activity, negative = less viability, hits mostly cytotoxic;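 further: NT is the 2HG producing partner of a matched IDH1 knockdown line; potency means the concentration at half of the fitted maximal effect; 0% = DMSO-treated cells and -100% = media-only wells without cells; nearly all actives have a fitted effect of over 55% in size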
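Compounds were tested in concentration-response format on HT-1080-NT cells for 48 hours at 37 degrees C. Cell viability came from CellTiter-Glo luminescence; curves were classified by r2, response magnitude and activity.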
DT40 TDP1 CPT: DT40-hTDP1 cell growth loss with CPT; 420,000 tested, 12% active; chicken DT40 Tdp1-/-;hTDP1 cells + 20 nM CPT, ATP luminescence, 48 h; Potency, µM (top dose mostly 46.2 µM), for the others: top-dose activity change, negative = growth inhibition, most hits filed as inhibitors; AID 686979; further: potency means the concentration at half of the fitted maximal effect; nearly all actives have a fitted effect of over 55% in size
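Cell growth measured by CellTiter-Glo luminescence after a minimum 48 h, 37 C compound exposure with 20 nM CPT in Tdp1-knockout DT40 cells stably expressing hTDP1, seeded 400/well; qHTS titration format.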
Active calls of the source: *; u = inconclusive; x = no result shown; [ ] = another dose, or the depositor's remark. Unless noted, the call rests on the fitted dose curve; in most records, active means well fitted curve in the direction sought with a large enough effect; inconclusive means small, poorly fitted or top-dose-only effect, or another doubt; inactive means no such curve, though single readings can be large; an effect the other way counts as inactive or inconclusive. Unless noted, on the % scale 0 is the no-effect control and ±100 the full control effect.

SMILES	IL1B secr inh	DT40 TDP1 no CPT	HT1080 IDH1KD tx	HT1080-NT tox	DT40 TDP1 CPT
CCc1ccccc1N(C(C)=O)c1nc(CCl)cs1	-14.9	23.1µM*	13.4%	4.4%	14.6µM*
COc1ccc(C(=O)N=c2sc3cc(Cl)ccc3n2C)cc1	x	1.6%	x	x	6.8%
Cc1nn(-c2ccc(Cl)cc2)c(Cl)c1/C=C(\C#N)C(N)=O	-6.0	u	-16.4%	-14.6%	u
CCCNS(=O)(=O)c1ccc2nc(NC(=O)c3ccc(F)cc3)sc2c1	x	20.6µM*	x	x	8.2µM*
Nc1ccc(Nc2nc(-c3ccncc3)cs2)cc1	u	18.4µM*	u	u	u
Cc1ccc(OCC(=O)N/N=C\c2cccn2C)c([N+](=O)[O-])c1	-2.0	u	5.4%	-11.2%	4.2%
CCOc1ccccc1NC(=O)CN1CCC(NC(=O)c2ccccc2C)CC1	1.3	23.1µM*	-13.0%	-2.4%	23.1µM*
O=[N+]([O-])c1ccccc1NC(=S)N/N=C/c1ccc(O)c(O)c1	24.6	u	u	u	u
CCOc1cccc2cc(C(=O)NCc3ccccc3)c(=N)oc12	-28.3	u	9.3%	-6.4%	u
CCN1C(=O)c2ccccc2S(=O)c2ccc(C(=O)N3CCCC3)cc21 (centres undefined)	-10.7	u	-7.2%	11.7%	-10.2%
O=C(Nc1ccc2cn[nH]c2c1)c1c(Cl)cccc1Cl	10.8	u	-2.9%	-8.3%	-18.2%
Cc1cc(C)cc(NC(=S)N2C3CCCC2CC(NC(=O)C2CC2)C3)c1 (centres undefined)	6.8	-10.4%	-4.5%	-0.5%	-11.1%
O=C(NC1CCN(Cc2ccccc2)CC1)c1cccc(S(=O)(=O)Nc2ccc(Br)cc2)c1	u	u	-18.9%	-18.7%	20.6µM*
OC1CCC2Cc3ccccc3N=C12 (centres undefined)	x	-23.9%	x	x	7.3%
CCOCCCNC(=O)C1CCN(c2nc3ccc(Cl)cc3[nH]2)CC1	x	-10.1%	x	x	-19.3%
O=C(CCCCCn1c(SCc2ccncc2)nc2ccccc2c1=O)NCc1ccco1	u	u	11.2µM*	u	u
Nc1ncnc(Sc2ccccc2)c1[N+](=O)[O-]	-102.7*	-19.2%	-2.2%	-3.3%	-2.7%
CCCN1C(=O)/C(=C/c2ccc(C)o2)SC1=Nc1ccc(OC)cc1	-12.1	8.2µM*	u	u	9.2µM*
O=C(NNC(=O)C1CCN(S(=O)(=O)c2ccccc2C(F)(F)F)CC1)c1ccccc1O	8.1	u	u	-17.2%	u
O=C(Nc1ccc(S(=O)(=O)NCc2ccccc2)cc1)c1ccc(Br)o1	24.3	20.6µM*	-0.7%	-2.5%	20.6µM*
Cc1cccc(-n2cc(CN3CCN(c4ccccn4)CC3)c(-c3cccc(F)c3)n2)c1	3.3	-2.8%	-5.2%	0.3%	u
CC(C)Oc1ccc(C(=O)Nc2nonc2-c2ccc(OC(C)C)cc2)cc1	x	-12.4%	x	x	-6.5%
CC(NCc1ccccc1)c1ccccc1O (centres undefined)	-2.5	-1.1%	3.7%	-24.3%	12.2%
CCOCCCN1C(=O)c2[nH]nc(-c3ccccc3O)c2C1c1ccc(CC)cc1 (centres undefined)	x	16.4µM*	x	x	20.6µM*
COc1ccc(-c2cccc(NS(=O)(=O)c3cc(C)c(Cl)cc3C)c2)nn1	x	23.1µM*	x	x	13µM*
SMILES	IL1B secr inh	DT40 TDP1 no CPT	HT1080 IDH1KD tx	HT1080-NT tox	DT40 TDP1 CPT
COc1cc(CN2CCC3(CCC(CNC(=O)c4ccccc4)O3)CC2)cc(OC)c1 (centres undefined)	x	u	x	x	10.3µM*
NC(=O)C1CCN(C(=O)OCc2ccccc2)CC1	-6.0	-1.9%	-4.4%	-4.3%	-7.3%
COc1ccc2nc(-c3ccccc3)[nH]c2c1	9.6	u	-24.0%	-13.7%	u
Cc1ccc(-c2[nH]ncc2C(=O)c2ccc(Br)cc2)c(O)c1	-82.0*	u	u	u	u
CC(=O)Nc1cc(-c2ccc(F)cc2)cn2c(-c3ccc(F)c(Cl)c3)cnc12	-12.8	23.1µM*	u	u	u
COc1ccc(Nc2ccnc(Nc3ccc(OC)cc3)n2)cc1	-99.1*	2.59µM*	20.6µM*	23.1µM*	2.59µM*
O=C(/C=C/c1cccs1)Nc1ccc(N2CCOCC2)c(S(=O)(=O)Nc2cc(Cl)ccc2Cl)c1	-2.3	23.1µM*	-6.0%	2.6%	u
O=c1[nH]c(=S)[nH]c2c1C(c1ccc(F)cc1)OC(CCc1ccccc1)C2 (centres undefined)	1.7	u	12.5%	16.0%	-18.8%
CCCN(CCC)c1ccc(/C=C/c2ccnc3ccccc23)cc1	x	5.01µM*	x	x	7.08µM*
COCCNc1nc(Nc2ccc(C)cc2C)c2sccc2n1	18.2	1.46µM*	u	u	1.84µM*
Cc1cccc(OCC(=O)Nc2ccccc2N2CCN(C)CC2)c1	-26.2	u	-15.7%	-16.1%	-14.3%
CCCCNC(=O)c1nn(C)c2c1CSc1ccccc1-2	x	u	x	x	16.4µM*
COc1ccc(OC)c(NC(=O)CSc2nnnn2C)c1	6.0	1.5%	0.0%	4.0%	1.9%
COc1cccc(/C=C(/C(=O)OCC(=O)NC2CCCC(C)C2C)c2ccccc2)c1 (centres undefined)	-65.2*	20.6µM*	u	u	u
COC(=O)c1cc(Sc2c(Cl)cccc2Cl)ccn1	32.4	2.31µM*	u	-18.7%	-25.4%
CC1(C)CC2(CC(c3ccccc3F)c3ccc(O)c(O)c3O2)NC(=S)N1 (centres undefined)	-6.1	23.1µM*	-0.7%	-9.9%	u
Cc1occc1C(=O)N1CCC2(CCCN(Cc3ccc(F)c(F)c3)C2)C1 (centres undefined)	-24.7	16.4µM*	-20.5%	-23.1%	14.6µM*
O=C(Nc1ccc(S(=O)(=O)NCc2cccnc2)cc1)c1ccccc1Cl	2.0	10.3µM*	-8.6%	0.7%	13µM*
C=CC[C@@H](Cc1ccc(F)cc1)C(=O)OC[C@@H]1CCCN1C(=O)[C@H](CC=C)CC(=O)N(CCO)Cc1ccccc1	-60.7*	18.4µM*	-6.6%	-19.9%	u
O=C(CCc1ccccc1)NC(=S)NCc1ccco1	1.4	20.6µM*	-8.9%	-5.7%	11.8%
Cc1ccc(SC/C(O)=C(\C#N)c2nc3ccccc3s2)cc1	0.0	u	0.9%	-0.2%	u
COc1ccc(C)cc1NC(=O)CN1C(=O)c2cccc3cccc1c23	17.5	-6.8%	-11.9%	-14.9%	-15.1%
CC(=O)Nc1cc(-c2ccccc2)cn2c(-c3ccc(F)c(Cl)c3)cnc12	-11.6	u	u	-0.9%	23.1µM*

Screening results: PubChem, National Center for Advancing Translational Sciences (NCATS)
